Results on 14 molecules are retold here after PubChem BioAssay (NCI).

This is part of a sample that, as a whole, favours compounds with a hit. Of some 83,000 tested, about 20% had one in any assay.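 Interpretation: 100, growth as untreated; towards 0, rising growth inhibition; 0, no net growth; 0 to -100, cell death. Compounds scoring below 10 were considered active.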 Unmarked numbers belong to inactive results. The source made the active and inactive calls.

Some test systems named below: HCT-15 colon; HT29 colon; SNB-75 CNS; SNB-19 CNS; U251 CNS; PC-3 prostate; SK-MEL-5 melanoma; UACC-62 melanoma; LOX IMVI melanoma; SK-MEL-28 melanoma.
Holding throughout (assay): NCI-60 one-dose screen, 48 h (100 = growth as untreated, 0 = no growth, -100 = all killed)
Common to all, as to conditions: 10 µM unless noted

On to `COc1ccc2[nH]c(=O)c(/C=C/C(=O)c3ccccc3OC)cc2c1`, for which the growth in the assay on HCT-15 colon is 11.3%; in the assay on HT29 colon, 7.17% (active); in the assay with SNB-75 CNS it was -11.5% (active); in the assay on SNB-19 CNS, 17%; in the assay on U251 CNS, 5.14% (active); in the assay with PC-3 prostate, 22.1%. The growth in the assay on SK-MEL-5 melanoma is 25.2%; in the assay on UACC-62 melanoma, 25.7%; in the assay with LOX IMVI melanoma, 10.2%; with SK-MEL-28 melanoma, 50.5%.

Take `COc1ccc(/C=C/C(=O)C(CC2CCC2)C(=O)/C=C/c2ccc(OC)c(OC)c2)cc1OC`: the growth in the assay on HCT-15 colon was -35.4% (active); with HT29 colon, -51.1% (active); in the assay with SNB-75 CNS, 64.7%; with SNB-19 CNS it was -13.1% (active); in the assay on U251 CNS it was -68.8% (active); with PC-3 prostate it was -8.3% (active). Besides, the growth was -76.6% (active) in the assay on SK-MEL-5 melanoma, -65.5% (active) with UACC-62 melanoma, -75.4% (active) in the assay with LOX IMVI melanoma and -4.06% (active) in the assay with SK-MEL-28 melanoma.

For the molecule `CC(C)(C)CC(C)(C)Cc1ccc(OCCOCC[N+](C)(C)Cc2ccccc2)cc1`, the growth in the assay on HCT-15 colon was 97%; in the assay with HT29 colon, 9.89% (active); with SNB-75 CNS it was -9% (active); with SNB-19 CNS, -7.68% (active); with U251 CNS, 2.86% (active); in the assay on PC-3 prostate, 10.1%. Further, the growth in the assay on SK-MEL-5 melanoma was -98.8% (active); with UACC-62 melanoma it was -36.1% (active); in the assay with LOX IMVI melanoma, 10.5%; in the assay on SK-MEL-28 melanoma, 20.5%.

Consider `Nc1cc(N)nc(SCC(=O)O)n1`, for which the growth is 110% with HCT-15 colon; 85.1% with HT29 colon; 100% with SNB-75 CNS; 100% with SNB-19 CNS; 93.4% in the assay on U251 CNS; 89.9% in the assay with PC-3 prostate. The growth with SK-MEL-5 melanoma was 99.8%; in the assay with UACC-62 melanoma, 99.1%; in the assay on LOX IMVI melanoma it was 97.4%; with SK-MEL-28 melanoma it was 106%.

`N#Cc1c(-c2ccc(Cl)cc2)cc(-c2cc3ccccc3o2)nc1SCC(=O)c1ccc(Cl)cc1`: the growth with HCT-15 colon was 91.4%; in the assay with HT29 colon, 97.1%; in the assay on SNB-75 CNS it was 76.7%; with SNB-19 CNS, 99.9%; in the assay with U251 CNS, 93.8%; with PC-3 prostate, 84.6%. The growth in the assay with SK-MEL-5 melanoma was 100%; in the assay with UACC-62 melanoma it was 93.5%; in the assay on LOX IMVI melanoma, 91%; with SK-MEL-28 melanoma, 100%.

Turning to `CN1CC=C(c2cc(NC(=O)Nc3ccc(Oc4ccnc(NC(=O)C5CC5)c4)c(F)c3)cc(C(F)(F)F)c2)CC1`, the growth in the assay with HCT-15 colon is 5.35% (active); in the assay on HT29 colon it was -13.6% (active); in the assay on SNB-75 CNS, -76.4% (active); with SNB-19 CNS, 2.04% (active); in the assay on U251 CNS, -1.77% (active); in the assay on PC-3 prostate, 3.71% (active). Also, the growth in the assay on SK-MEL-5 melanoma is -43.9% (active); in the assay with UACC-62 melanoma it was -22.1% (active); in the assay on LOX IMVI melanoma, -46.5% (active); in the assay on SK-MEL-28 melanoma it was -1.25% (active).

`C(=C\c1cn(-c2ccccc2)nc1-c1ccccc1)/c1nnc(-c2c[nH]c3ccccc23)o1`: the growth with HCT-15 colon is 69%; in the assay on HT29 colon it was 39.7%; with SNB-75 CNS, 17.6%; with SNB-19 CNS, 60.5%; with U251 CNS, 20.9%; in the assay with PC-3 prostate it was 26%. For the same molecule, the growth is 59.4% with SK-MEL-5 melanoma, 95.4% in the assay with UACC-62 melanoma, 47.6% in the assay on LOX IMVI melanoma and 53.2% in the assay on SK-MEL-28 melanoma.

In the case of `CNC(=O)c1cc(Oc2ccc3c(c2)sc2nc(-c4ccc(NC(C)=O)cc4)cn23)ccn1`, the growth in the assay with HCT-15 colon is 53%; in the assay with HT29 colon it was 34.7%; in the assay with SNB-75 CNS it was -0.726% (active); in the assay with SNB-19 CNS it was 55.2%; in the assay on U251 CNS, 40.7%; in the assay on PC-3 prostate, 36.6%. The growth was 31.7% in the assay on SK-MEL-5 melanoma, 46.7% with UACC-62 melanoma, 60.9% with LOX IMVI melanoma and 70% in the assay with SK-MEL-28 melanoma.

With `CCOC(=O)c1c(C(F)(F)F)n([O-])c2ccc(Cl)cc2[n+]1=O`, the growth in the assay with HCT-15 colon was -60.2% (active); in the assay with HT29 colon, -43.2% (active); with SNB-75 CNS, -52.2% (active); in the assay on SNB-19 CNS it was 32.4%; in the assay on U251 CNS it was -87.7% (active); in the assay with PC-3 prostate, -85.7% (active). The growth in the assay on SK-MEL-5 melanoma was -93.2% (active); in the assay on UACC-62 melanoma it was -18.1% (active); with LOX IMVI melanoma, -86.8% (active); in the assay with SK-MEL-28 melanoma it was -32.8% (active).

`COc1ccc(-c2cc(-c3nnc(SCC(=O)Nc4ccc(/C(C)=N\O)cc4)o3)c3ccccc3n2)cc1`: the growth in the assay with HCT-15 colon is 100%; in the assay on HT29 colon, 101%; in the assay with SNB-75 CNS, 98.3%; in the assay with SNB-19 CNS, 90.8%; in the assay with U251 CNS, 101%; in the assay on PC-3 prostate it was 100%. In addition, the growth with SK-MEL-5 melanoma was 99.2%; in the assay with UACC-62 melanoma, 106%; in the assay with LOX IMVI melanoma, 97.7%; with SK-MEL-28 melanoma it was 114%.

Turning to `CC(=O)c1ccc(NC(=O)CSc2nnc(-c3cc(-c4ccc(C)cc4)nc4ccccc34)o2)cc1`, the growth in the assay on HCT-15 colon was 56.7%; with HT29 colon it was 68.2%; in the assay with SNB-75 CNS it was 62.1%; in the assay on SNB-19 CNS it was 43.2%; in the assay with U251 CNS, -59.8% (active); in the assay with PC-3 prostate, 53.4%. Further, the growth is 68.7% with SK-MEL-5 melanoma, 90.7% in the assay with UACC-62 melanoma, 31.9% in the assay on LOX IMVI melanoma and 99.3% in the assay with SK-MEL-28 melanoma.

For `O=C1CC23OC(C(O)c4ccccc4N12)C1C(c2ccccc2)=NOC13` (stereo not given), the growth in the assay with HCT-15 colon is 29.7%; with HT29 colon, 13.9%; in the assay on SNB-75 CNS it was 33.4%; with SNB-19 CNS, 44%; with U251 CNS, 40.2%; in the assay on PC-3 prostate it was 50%. Besides, the growth in the assay with SK-MEL-5 melanoma was 31.7%; with UACC-62 melanoma, 28.2%; with LOX IMVI melanoma, 37.8%; in the assay with SK-MEL-28 melanoma, 64.1%.

On to `COc1ccc2nc3nc4ccc[nH]c4cc3c2c1`, for which the growth with HCT-15 colon is 82.9%; in the assay on HT29 colon it was 97.7%; with SNB-75 CNS, 82.5%; with SNB-19 CNS, 105%; with U251 CNS, 94.8%; in the assay on PC-3 prostate, 93.2%. The growth in the assay on SK-MEL-5 melanoma was 88.6%; with UACC-62 melanoma, 105%; with LOX IMVI melanoma it was 95.1%; in the assay on SK-MEL-28 melanoma, 110%.

As for `O=C(Nc1ccc(N=Cc2ccccc2O)cc1)NC1C=c2ccccc2=CC1` (stereo not given), the growth with HCT-15 colon is 100%; in the assay with HT29 colon, 104%; with SNB-75 CNS it was 86.3%; in the assay on SNB-19 CNS, 100%; with U251 CNS, 93.2%; with PC-3 prostate, 104%. In addition, the growth is 98.7% with SK-MEL-5 melanoma, 92.7% in the assay on UACC-62 melanoma, 105% in the assay with LOX IMVI melanoma and 99.8% in the assay with SK-MEL-28 melanoma.
